Among the data in ChEMBL document CHEMBL1201862, “PubChem BioAssay data set” (2004) are GI50 values, retold here.

The campaign covered roughly 57,000 […]. About 2,500 (4.4%) were called active. Cut-off read from the data, not from the text of the source: active = GI50 up to about 1.1 µM and inactive = higher. These entries were drawn from the full list. Results with a measured potency or affinity are listed apart.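 Cells were grown in 96-well plates and exposed to each compound for 48 hours at five concentrations; endpoints were interpolated linearly between bracketing concentrations, or set to the highest concentration if not reached. The concentration for 50% growth inhibition is given as GI50.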

The test concerns UACC-257. The test is described as follows: NCI tumour cell line growth inhibition, 48 h.
With “[Bis(aminomethyl)dimethylsilane]dichloroplatinum (II), CHEMBL2146201”, the GI50 was found to be 45.7 µM.

Consider “[Bis(aminomethyl)ethylmethylsilane]tetrachloroplatinum(IV), CHEMBL2146192”, for which the GI50 is 3.3 µM.

“[Bis(aminomethyl)tetramethylenesilane]dichloropaltinum(II), CHEMBL2146205” showed a GI50 of 59.7 µM.

“[Bis(aminomethyl)dimethylsilane]tetrachloroplatinum(IV), CHEMBL2146190” gave a GI50 of 15.1 µM.

As to CISPLATIN, CHEMBL11359, the GI50 was determined as 4.09 µM.

The substance “[Bis(aminomethyl)pentamethylenesilane]dichloropaltinum(II), CHEMBL2146202” registered a GI50 of 6.81 µM.

Consider “cis-Bis[[(trimethylsilyl)methyl]amino]tetrachloroplatinum(IV), CHEMBL2146191”, for which the GI50 was determined as 5.31 µM.

“[Bis(aminomethyl)pentamethylenesilane]tetrachloropaltinum(IV), CHEMBL2146204” came in with a GI50 of 7.19 µM.

The substance “mu-(1,7-nanodiamine-N,N')bis-(cis-aminedichloroplatimum (II)), CHEMBL2146215” returned a GI50 of 20.1 µM.

“[Bis(aminomethyl)diethylsilane]tetrachloroplatinum(IV), CHEMBL2146203” displayed a GI50 of 4.79 µM.

For the substance “[Bis(aminomethyl)tetramethylenesilane]tetrachloropaltinum(IV), CHEMBL2146189”, the GI50 was 16.4 µM.
